# Where “and” joins values, the source holds several entries; their conditions need not be identical. Identical values can stand only once. Records with an inconclusive call do not appear. Where a call stands in place of a potency, no number is given. Values without a mark were called inactive. Calls of active or inactive are those of the source. Calls come from the whole dose curve; as a rule, active = well fitted curve in the direction sought with a large enough effect; inconclusive = small, poorly fitted or top-dose-only effect, or another doubt; inactive = no such curve, though single readings can be large; an effect the other way counts as inactive or inconclusive.
# Key:
# [1] = P-glycoprotein substrates identified in KB-3-1 adenocarcinoma cell line, qHTS therapeutic library screen (AID 1346986); note: nearly all actives have a fitted effect of over 60% in size;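 note: potency is for cytotoxicity meaning loss of cell viability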
# How it was run: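 In 1536-well format, 500 cells/well received pinned compound titrations and were incubated 72 h, 5% CO2. Viability was read by CellTiter-Glo; cytotoxic if AC50 < 10 uM and efficacy >50%.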
# [2] = P-glycoprotein substrates identified in KB-8-5-11 adenocarcinoma cell line, qHTS therapeutic library screen (AID 1346987); note: nearly all actives have a fitted effect of over 65% in size; for activity change, negative = cytotoxicity: series mostly up to about 44 µM
# How it was run: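 Luminescence from CellTiter-Glo, read 5 min after addition, quantified survival of KB-8-5-11 (P-gp-overexpressing) cells exposed to compounds for 72 h. AC50 was derived from concentration-response curves.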
# Potency is the fitted concentration of half-maximal effect.
smiles,measurement,setting,value
CC(=O)/C=C/[C@H]1[C@](C)(O)[C@@H](O)[C@H](OC(C)=O)C2C(C)(C)CCC[C@@]21C (some centres undefined),Potency,[1],inactive
same,Potency,[2],inactive
O=C(CN1C(=O)C2(CCCC2)NCC1c1cc(F)cc(F)c1)Nc1ccc2c(c1)CC1(C2)C(=O)Nc2ncccc21 (centres undefined),Potency,[1],inactive
same,Potency,[2],inactive
CC1(C)CCC2(C(=O)OC3OCC(O)C(O)C3O)CCC3(C)C(=CCC4C5(C)CC(O)C(OC6OC(COC7OCC(O)C(O)C7O)C(O)C(O)C6O)C(C)(C)C5CCC43C)C2C1 (centres undefined),outcome,[1],inactive [at 9.29 µM]
same,outcome,[2],inactive [at 9.29 µM]
CC12CCC3c4ccc(OC5OC(C(=O)O)C(O)C(O)C5O)cc4CCC3C1CCC2O (centres undefined),Potency,[1],inactive
same,Potency,[2],inactive
CC(C(O)/C=C/C(C)(C)O)C1CCC2(C)C3C(=O)C=C4C(CCC(O)C4(C)C)C3(C)CCC12C (centres undefined),Potency,[1],inactive
same,Potency,[2],inactive
COc1c2c(c(C)c3c1C(=O)OC3)O[C@@]1(C)CC(O)C(C(C)(C)O)[C@](C)(CCC(=O)O)[C@H]1C2 (some centres undefined),Potency,[1],inactive
same,Potency,[2],inactive
CC(=O)O[C@@H]1[C@@H](O)[C@H](O[C@H]2CC[C@]34C[C@]35CC[C@]3(C)[C@@H]([C@@]6(C)CC[C@@H](C(C)(C)O)O6)[C@@H](O)C[C@@]3(C)[C@@H]5C[C@H](O[C@@H]3O[C@H](CO)[C@@H](O)[C@H](O)[C@H]3O)[C@H]4C2(C)C)OC[C@H]1O,Potency,[1],inactive
same,Potency,[2],inactive
CC(C)C(=O)OC[C@H]1O[C@H](O[C@H]2O[C@H](CO)[C@@H](O)[C@H](O)[C@H]2O)[C@H](O)[C@@H](O)[C@@H]1O,Potency,[1],inactive
same,Potency,[2],inactive
CC1=CC2C(CC1OC1OC(CO)C(O)C(O)C1O)C(C)CC(=O)C2C(C)C (centres undefined),Potency,[1],inactive
same,Potency,[2],inactive
O=C(NCC(O)CO)c1ccncc1Nc1ccc(I)cc1F (centres undefined),Potency,[1],inactive
same,Potency,[2],inactive
C=C1C[C@]23C[C@H]1CC[C@H]2C1=C[C@H]2OC(=O)[C@@](C)([C@H]1[C@@H]3C(=O)O)[C@H]2O,Potency,[1],inactive
same,Potency,[2],inactive
C[C@H](Nc1ncnc2nc[nH]c12)c1cc2ccc(F)cc2nc1-c1ccccn1,Potency,[1],inactive
same,Potency,[2],inactive
COc1cc2c(cc1OC)CC(=O)N(CCCNC[C@H]1Cc3cc(OC)c(OC)cc31)CC2,Potency,[1],inactive
same,Potency,[2],inactive
Cn1c2ccc(F)cc2c2c(C(=O)N3CCCC3)cn(-c3ccccc3)c(=O)c21,Potency,[1],inactive
same,Potency,[2],inactive
O=C(Nc1ccn[nH]1)c1c(F)cccc1F,Potency,[1],inactive
same,Potency,[2],inactive
COC(=O)C1=CO[C@@H](O[C@@H]2O[C@H](CO)[C@@H](O)[C@H](O)[C@H]2O)[C@@H]2C(COC(C)=O)=C[C@H](O)[C@H]12,Potency,[1],inactive
same,Potency,[2],inactive
O=C(NOCC(O)CO)c1ccc(F)c(F)c1Nc1ccc(I)cc1F (centres undefined),Potency,[1],inactive
same,Potency,[2],inactive
CCC(O)(C(=O)OCc1ccccc1NC(=O)CCC(=O)O)C(C)O (centres undefined),Potency,[1],inactive
same,Potency,[2],inactive
CC(=O)O[C@@H]1[C@@H](CO)O[C@@](CO)(O[C@H]2O[C@H](COC(=O)/C=C/c3ccccc3)[C@@H](O)[C@H](O)[C@H]2O)[C@H]1O,Potency,[1],inactive
same,Potency,[2],inactive
OC[C@H]1O[C@@H](Oc2ccccc2)[C@H](O)[C@@H](O)[C@@H]1O,Potency,[1],inactive
same,Potency,[2],inactive
O=C1OCc2cc3cccc(O[C@@H]4O[C@H](CO)[C@@H](O)[C@H](O)[C@H]4O)c3c(O)c21,Potency,[1],inactive
same,Potency,[2],inactive
Cc1c2cc(c(C(=O)O)c1C)OC1OC(C(O)C(O)C1O)C(O)C(O)C1OC(O2)C(O)C(O)C1O (centres undefined),Potency,[1],inactive
same,Potency,[2],inactive
CCn1cc(NC(=S)Nc2cc(Cl)ccc2OC)c(C(N)=O)n1,Potency,[1],inactive
same,Potency,[2],inactive
CC(C)(O)/C=C/CC(C)(O)C1C(O)CC2(C)C3CCC4C(C)(C)C(=O)CCC4(C)C3CCC12C (centres undefined),Potency,[1],inactive
same,Potency,[2],inactive
CC1CC(C(O)C(C)(C)O)OC2CC3(C)C4(C)CCC5C(C)(C)C(=O)CCC5(C)C4CCC3(O)C12O (centres undefined),Potency,[1],inactive
same,Potency,[2],inactive
CCC[C@@H]1O[C@@H]2C[C@H]3[C@@H]4CCC5=CC(=O)C=C[C@]5(C)[C@H]4[C@@H](O)C[C@]3(C)[C@]2(C(=O)CO)O1,Potency,[1],inactive
same,Potency,[2],inactive
C/C1=C\CC[C@H](C)CCO[C@@H]2O[C@H](CO[C@@H]3OC[C@](O)(COC1=O)[C@H]3O)[C@@H](O)[C@H](O)[C@H]2O,Potency,[1],inactive
same,Potency,[2],inactive
C=C1C(=O)OC2C1C(O)CC1(C)C(O)CCC(C=O)C21 (centres undefined),Potency,[1],inactive
same,Potency,[2],inactive
COC1=CC(=O)CC(C)C12Oc1cc(OC)cc(O)c1C2=O (centres undefined),Potency,[1],inactive
same,Potency,[2],inactive
C=C1C(=O)O[C@@H]2C[C@H](C)[C@@]3(O)C=C(C(C)=O)[C@]4(CC3C[C@H]12)C(=O)O[C@H]1C[C@@H](C)C(CCC(C)=O)=CC[C@H]14 (some centres undefined),Potency,[1],inactive
same,Potency,[2],inactive
C[C@@H]1C[C@H]2O[C@@H]2/C=C\C=C\C(=O)Cc2c(Cl)c(O)cc(O)c2C(=O)O1,Potency,[1],2.86 µM (active)
same,Potency,[2],438 nM (active) and 5.7 µM (active)
CC/C=C\C/C=C\C/C=C\CCCCCCCC(=O)OCC(O)COC1OC(CO)C(O)C(O)C1O (centres undefined),Potency,[1],inactive
same,Potency,[2],inactive
CC(=O)OC1C(O)C2C(C)C3=CC(=O)OC3(O)CC2C2(C)CCCC(C)(CO)C12 (centres undefined),Potency,[1],inactive
same,Potency,[2],inactive
CCOC(=O)C(CCc1ccccc1)NC(C)C(=O)N1C(=O)N(C)CC1C(=O)O (centres undefined),Potency,[1],inactive
same,Potency,[2],inactive
CNC(=O)c1cccc(-c2ccc3c(N4CCOC[C@@H]4C)nc(N4CCOC[C@@H]4C)nc3n2)c1,Potency,[1],0.92 µM (active)
same,Potency,[2],366 nM (active) and 580 nM (active)
COc1ccc(/C=C\C(=O)O)c(O[C@@H]2O[C@H](CO)[C@@H](O)[C@H](O)[C@H]2O)c1,Potency,[1],inactive
same,Potency,[2],inactive
C[C@@H]1O[C@@H](OC[C@H]2O[C@@H](OC(CCCCc3ccc(O)cc3)CCc3ccc(O)cc3)[C@H](O)[C@@H](O)[C@@H]2O)[C@H](O)[C@H](O)[C@H]1O (some centres undefined),Potency,[1],inactive
same,Potency,[2],inactive
C[C@@H]1O[C@@H](O[C@@H]2CO[C@@H](O[C@H]3CC[C@@]4(C)C(CC[C@]5(C)C4CC=C4[C@@H]6CC(C)(C)CC[C@]6(C(=O)O[C@@H]6O[C@H](CO)[C@@H](O)[C@H](O)[C@H]6O)CC[C@]45C)[C@]3(C)CO)[C@H](O)[C@H]2O[C@@H]2O[C@H](CO)[C@@H](O)[C@H](O)[C@H]2O)[C@H](O)[C@H](O)[C@H]1O (some centres undefined),outcome,[1],inactive [at 9.29 µM]
same,"activity change, negative = cytotoxicity",[2],4.08% [at 9.29 µM]
O=C1NC(Cc2c[nH]c3ccccc23)C(=O)NC1Cc1c[nH]c2ccccc12 (centres undefined),Potency,[1],inactive
same,Potency,[2],inactive
C[C@@H]1O[C@@H](O[C@H]2[C@H](O[C@H]3[C@H](O)[C@@H](C(=O)O)O[C@@H](O[C@H]4CC[C@@]5(C)C(CC[C@]6(C)C5CC[C@]57OC[C@@]8(CCC(C)(C)CC85)[C@H](O)C[C@]76C)C4(C)C)[C@@H]3O[C@@H]3O[C@H](CO)[C@@H](O[C@@H]4OC[C@@H](O)[C@H](O)[C@H]4O)[C@H](O)[C@H]3O)O[C@H](CO)[C@H](O)[C@@H]2O)[C@H](O)[C@H](O)[C@H]1O (some centres undefined),outcome,[1],inactive [at 9.29 µM]
same,"activity change, negative = cytotoxicity",[2],2.43% [at 9.29 µM]
CCCOc1ccc(-c2nc(OC)c3ccccc3n2)cc1,Potency,[1],inactive
same,Potency,[2],inactive
Nc1nccn2c(C3CCC(C(=O)O)CC3)nc(-c3cc4cccc(Cl)c4[nH]3)c12 (centres undefined),Potency,[1],1.64 µM (active)
same,Potency,[2],1.46 µM (active)
CC1CC(O)C2(OC1=O)OC1C(O)C3C4CCC5CC(OC6OC(CO)C(O)C(O)C6OC6OC(C)C(O)C(O)C6O)CCC5(C)C4CCC3(C)C1C2C (centres undefined),Potency,[1],inactive
same,Potency,[2],inactive
CC(=O)O[C@H]1[C@H](O[C@H]2[C@@H]3C=CO[C@@H](O[C@@H]4O[C@H](CO)[C@@H](O)[C@H](O)[C@H]4O)[C@@H]3[C@@]3(CO)O[C@@H]23)O[C@@H](C)[C@H](OC(=O)/C=C/c2ccccc2)[C@H]1OC(=O)/C=C/c1ccccc1,outcome,[1],inactive [at 9.29 µM]
same,outcome,[2],inactive [at 9.29 µM]
COc1cc2ncnc(Nc3cccc(O)c3)c2cc1OC,Potency,[1],inactive
same,Potency,[2],inactive
CCCOC(c1cc2nccc(C(=O)O)c2[nH]1)c1ccccc1Cl (centres undefined),Potency,[1],inactive
same,Potency,[2],inactive
CC(=O)O[C@H]1[C@@H](O)[C@H](O[C@H]2[C@@H]3C=CO[C@@H](O[C@H]4O[C@@H](CO)[C@H](O)[C@@H](O)[C@@H]4O)[C@@H]3[C@@]3(CO)O[C@@H]23)O[C@@H](C)[C@@H]1OC(=O)/C=C/c1ccccc1,Potency,[1],inactive
same,Potency,[2],inactive
C=C1CC[C@@H]2[C@](C)(CO[C@@H]3O[C@H](CO)[C@@H](O)[C@H](O)[C@H]3O)[C@H](O)CC[C@@]2(C)[C@@H]1C/C=C1/C(=O)OC[C@H]1O,Potency,[1],inactive
same,Potency,[2],inactive
Nc1nc2c(ncn2[C@@H]2O[C@@H]3COP(=O)(O)O[C@H]3[C@H]2O)c(=O)[nH]1,Potency,[1],inactive
same,Potency,[2],inactive
CC(=O)OC1C[C@@]2(C)[C@@H](CC[C@@H](C)[C@]23Cc2c(O)cc4c(c2O3)CNC4=O)C(C)(C)[C@@H]1O (some centres undefined),Potency,[1],inactive
same,Potency,[2],inactive
C=C(C(=O)O)C1CCC2(C)CCCC(C)(O)C2C1 (centres undefined),Potency,[1],inactive
same,Potency,[2],inactive
CC(C)(O)c1ccc2c(c1)C(O)C[C@H]1[C@](C)(C(=O)O)CCC[C@]21C (some centres undefined),Potency,[1],inactive
same,Potency,[2],inactive
C=C(C(=O)O)[C@H]1C[C@]2(C)[C@@H](O)CC[C@]23O[C@H]1C[C@@H]3C,Potency,[1],inactive
same,Potency,[2],inactive
Cn1c(=O)n(-c2ccc(C(C)(C)C#N)cc2)c2c3cc(C#Cc4cccnc4)ccc3ncc21,Potency,[1],0.126 µM (active)
same,Potency,[2],0.0893 µM (active)
CC1(C)C2CC(OC3OC(COC4OCC(O)(CO)C4O)C(O)C(O)C3O)C1(C)CC2O (centres undefined),Potency,[1],inactive
same,Potency,[2],inactive
CO[C@H]1O[C@@H]2O[C@]3(C)CC[C@H]4[C@H](C)CC[C@@H]([C@H]1C)[C@@]24OO3,Potency,[1],inactive
same,Potency,[2],inactive
O=C(Nc1c(-c2cccs2)nc2ccccn12)c1ccc(Cl)cc1,Potency,[1],inactive
same,Potency,[2],inactive
